Pf growth 48h = Primary qHTS for delayed death inhibitors of the malarial parasite plastid, 48 hour incubation; AID 504832, 2011; P. falciparum luciferase growth in erythrocytes, 48 h; Potency, µM (series often up to 28.7 µM), inactives show top-dose activity change, negative = inhibition, actives largely listed as inhibitors; actives 5.9% (n = 310,000); active = well fitted inhibition curve with a large enough effect; inconclusive = small, poorly fitted or top-dose-only effect, or another doubt; inactive = no such curve, though single readings can be large or run the other way; note: potency is the fitted concentration of half-maximal effect; % is set by controls: 0 for no effect and ±100 for the full control effect
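In quantitative HTS format, infected erythrocytes bearing luciferase-reporter parasites were treated for a single generation at 37 C. Luminescence after adding detection reagent served as the growth measure.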
Shiga inhibitor = A qHTS for Small Molecule Inhibitors of Shiga Toxin; inhibition, % at 38.7 µM; Vero cells, Shiga toxin protein synthesis inhibition reporter; actives 9.2% (n = 290,000); in the data active = inhibition mostly above about 28%, no sharp cut-off; inactive = mostly below about 43%; note: 0% is about no effect
CHX counter = Cycloheximide Counterscreen for Small Molecule Inhibitors of Shiga Toxin; cell reporter, cycloheximide protein synthesis inhibition counterscreen; max response, %; actives 12% (n = 300,000); AID 2314, 2010; in the data active = max response mostly above about 13%, no sharp cut-off; inactive = mostly below about 14%; note: read at 38.3 µM for the half of the compounds with a filed dose; 0% is about no effect
SARS PLP yeast = qHTS of Yeast-based Assay for SARS-CoV PLP | S. cerevisiae expressing SARS-CoV PLpro, growth rescue | Potency, µM (doses to about 32.9 µM), for the others: top-dose activity, positive = growth rescue, actives largely listed as activators | actives 0.19% (n = 330,000) | AID 485353, 2010; note: potency is the fitted concentration of half-maximal effect; 0% is about no effect; nearly all actives have a fitted effect of over 55% in size
NS1 function inh = qHTS Assay for Inhibitors of Influenza NS1 Protein Function. Potency, µM (top dose mostly 46.1 µM), without a hit: at the highest dose activity, positive = more growth. actives 0.4% (n = 270,000); note: potency is the fitted concentration of half-maximal effect; actives are rising curves; nearly all actives have a fitted effect of over 50% in size
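A cell-based growth assay was used: compounds that relieve NS1-induced slow growth of budding yeast raise OD600. Assay medium was yeast nitrogen base with ammonium sulphate and -URA supplement, pH 6.0, with 2% galactose.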
Pf growth 96h = Primary qHTS for delayed death inhibitors of the malarial parasite plastid, 96 hour incubation; P. falciparum luciferase reporter growth, 96 h; AID 504834, 2011; Potency, µM (titrated, usually from 28.7 µM), for the others: at the highest dose activity change, negative = inhibition, most hits filed as inhibitors; actives 6.9% (n = 320,000); active = well fitted inhibition curve with a large enough effect; inconclusive = small, poorly fitted or top-dose-only effect, or another doubt; inactive = no such curve, though single readings can be large or run the other way; note: potency is the fitted concentration of half-maximal effect; % is set by controls: 0 for no effect and ±100 for the full control effect
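Plates of compound plus infected erythrocytes (2% hematocrit, 0.05% parasitemia final) incubate 96 hours, 37 C, 5% CO2. Detection reagent added; reduced luminescence from the parasites' luciferase reporter flags inhibition.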
Starred values were filed as active, the others as inactive; i = inactive; ? = inconclusive; / = no result shown; [ ] = another dose, or the depositor's remark. Hits are enriched below; roughly 21% of the tested compounds scored in any of these assays. Unless noted, calls come from the whole dose curve.

SMILES	Pf growth 48h	Shiga inhibitor	CHX counter	SARS PLP yeast	NS1 function inh	Pf growth 96h
CCCCNc1nc2sc3c(c2c(=O)n1-c1cccc(Cl)c1)CCN(C)C3	1.9µM*	-12	-4	-1%	0%	0.37µM*
Cc1cc(C)n(CCCNC(=O)CCNS(=O)(=O)c2ccccc2C(F)(F)F)n1	12%	4	-2	-2%	-3%	20%
NC(=O)CSc1nnc(COc2cccc3ccccc23)o1	3%	-4	1	-2%	-7%	12µM*
O=C(Oc1cccc2cccnc12)c1cccc([N+](=O)[O-])c1	38%	-18	-5	-1%	-44%	11%
CC(CCc1ccccc1)NC(=O)C(=O)NCCc1ccccc1 (stereo not given)	7%	24	11	3%	2%	58%
C=CCC1(CC=C)CCCN1C(=O)c1cc(COc2cncc(Cl)c2)on1	?	35*	36*	-1%	-43%	?
NC(=O)/C(=C\c1ccccc1)NC(=O)c1ccc(NC(=O)c2ccccc2)cc1	9%	44	-3	-1%	1%	14%
CCC(C)c1ccc(O)c(NC(=O)c2ncn[nH]2)c1 (stereo not given)	10%	13	-2	-7%	-53%	3.3µM*
COc1ccc(Nc2nnc(SCC(=O)NC(=O)Nc3ccc4c(c3)OCCO4)s2)cc1	8%	41	15*	1%	10%	-15%
Cc1cc(C)n(C(=O)CCCn2cc([N+](=O)[O-])cn2)n1	31%	3	6	-4%	/	?
COC(=O)/C=C/c1c(C)nc(NCc2ccccc2)nc1Cl	-11%	-7	-2	1%	-6%	-15%
Cc1ccc(S(=O)(=O)N2CCOCC2)cc1NC(=O)c1cc(-c2ccccn2)nc2ccccc12	9.3µM*	-2	-3	1%	1%	?
CC(NC(=O)CN(c1cccc(C(F)(F)F)c1)S(C)(=O)=O)c1ccccc1 (stereo not given)	?	/	-1	/	-4%	1.2µM*
CN1CCN(C(=S)Nc2ccc(Cl)cc2Cl)CC1	/	12	16*	2%[6.58 µM]	2%	22%
COc1cc(/C=C/C(=O)c2ccc(C)cc2)ccc1OCC#N	?	107*	81*	12%	-46%	?
COc1ccc(C(=O)NCc2csc(-c3cccs3)n2)cc1	28%	13	1	-2%	-41%	34%
CCN(c1ccc(NC(=O)COC(=O)c2cc3ccccc3oc2=O)cc1)C(C)C	8%	-1	1	0%	/	1%
O=C(Nc1ccc2c(c1)OCO2)c1c(Cl)nc2sccn12	113%	103*	25*	3%	-6%	156%
CC(=O)Nc1ccccc1OCC(=O)NCCc1ccc(Cl)cc1Cl	-17%	-17	5	17%	0%	-15%
O=C(O)c1ccc(N2CC3CC(C2)c2cccc(=O)n2C3)c(NC(=S)Nc2ccc(Br)cc2)c1 (stereo not given)	14%	10	10	-5%	/	31%
Cc1ccc(F)cc1NC(=O)CN1C(=O)NC2(CCCc3ccccc32)C1=O (stereo not given)	-24%	/	/	5%	/	1%
O=C(NNC(=S)Nc1ccc(F)c(Cl)c1)c1ccccc1Br	27%	43*	12	-2%	-1%	32%
Cc1ccnc2nc(C(=O)OCC(=O)NC(=O)NCc3ccco3)nn12	-5%	1	-2	3%	/	31%
O=C(c1ccc(N2CCCCC2)c([N+](=O)[O-])c1)N1CCN(S(=O)(=O)c2ccccc2)CC1	12µM*	/	/	-5%	/	?
CC(C)N1CCN(Cc2ccc(OC3CCCC3)cc2)CC1CCO (stereo not given)	-13%	-8	-4	-13%	12%	12µM*
SMILES	Pf growth 48h	Shiga inhibitor	CHX counter	SARS PLP yeast	NS1 function inh	Pf growth 96h
CCOC(=O)CN1C(=O)S/C(=C/c2ccc(O)c([N+](=O)[O-])c2)C1=O	-7%	12	-2	-45%	-36%	?
N#Cc1c(NCCN)nc(-c2ccco2)c2c1CCCC2	/	18	-2	-16%	4%	?
Cn1c(=O)c2c(nc(N/N=C/c3ccc(OC(=O)c4ccco4)cc3)n2Cc2ccccc2Cl)n(C)c1=O	?	-4	-3	-1%	13%	?
COc1cc2c(cc1OC)C(c1cccs1)NCC2 (stereo not given)	4%	-3	-2	-1%	-2%	86%
CCOC(=O)N1CCN(CC(O)COc2ccccc2C(C)(C)C)CC1 (stereo not given)	-3%	23	1	-10%	-6%	18%
COc1ccc(C(=O)NNC(=O)CSc2nnc(COc3ccc4ccccc4c3)n2C)cc1	4%	-20	-2	2%	-1%	2.3µM*
O=C(c1cc(-c2ccccn2)nc2ccccc12)N1CCN(c2ncccn2)CC1	-18%	-10	3	1%	4%	-5%
NC(=O)c1cnn2c(-c3ccc(Cl)cc3Cl)ccnc12	3%	-4	-4	7%	2%	2%
O=C(c1cccnc1)c1ncc(C(F)(F)F)cc1Cl	7%	-7	-2	-1%	1%	16%
CCCNC(=O)C1CN(S(=O)(=O)c2ccccc2)CCN1S(=O)(=O)c1ccccc1 (stereo not given)	-28%	-3	1	-1%	-7%	/
CCOc1ccc(S(=O)(=O)N2CC(=O)Nc3ccccc32)cc1	14%	-5	-1	1%	0%	-1%
CCC1(c2ccccc2)C(=O)NCNC1=O	5%	-2	-2	0%	0%	-9%
COc1ccc2c(c1)CCc1sc(NC(=O)c3ccco3)nc1-2	/	129*	50*	-28%	-3%	?
COc1ccc(NC(=S)/N=C(\N)Nc2nc(C)c3ccc(C)cc3n2)cc1	12µM*	-3	3	1%	?	-12%
COC(=O)c1ccc(NC(=S)Nc2ccc(O)cc2)cc1	6%	14	5	0%	-4%	?
N/C(Cc1cccs1)=N\OC(=O)COc1ccc(Cl)cc1Cl	/	127*	59*	-27%	-8%	0%
Cc1cc(N2CCN(C(c3ccccc3)c3ccccc3)CC2)n2ncnc2n1	-22%	-14	0	/	-108%	-21%
CC(C)c1cccc(C(C)C)c1NC(=O)COC(=O)[C@H](C)NC(N)=O	?	-11	-5	0%	4%	?
NC(=O)c1ccc(S(=O)(=O)N2CCSCC2)cc1	5%	-7	-1	4%	-4%	10µM*
O=C1NC(=O)C2(Cc3ccccc3N3CCCC32)C(=O)N1c1cccc(Cl)c1 (stereo not given)	-17%	-6	0	-1%	-2%	2.3µM*
COc1ccc(C(=O)C2CCCN(C(=O)CCc3scnc3C)C2)c(C)c1 (stereo not given)	2.3µM*	92*	47*	-3%	-9%	260%
CCN(CC)CCNC(=O)c1cc2c(s1)-c1ccccc1SC2	0%	-7	10	-1%	-2%	311%
Cc1cccc(OCCNc2cc(N3CCOCC3)ccc2[N+](=O)[O-])c1	?	26*	30*	17%	-12%	?

Screening results as filed in PubChem BioAssay.
